High-throughput results (PubChem)
GAA850 FXN act: frataxin GAA850 promoter activation; HEK293 lucGAA850 FXN promoter luciferase reporter, 24 h; percent of 10 µM SAHA response; activation, % at 6 µM; 0.56% of 360,000 active; AID 540364;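 active means activation above the average of all compounds screened plus 3 SD, cutoff fixed separately per campaign, cut at about 7.5% in these data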;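 further: 0% = DMSO wells and 100% = 10 µM SAHA wells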
EWS-Fli inh: EWS/Fli transcriptional activity inhibition; A673 NR0B1-luciferase reporter, viability-normalised; inhibition, % at 12.6 µM; 0.67% of 350,000 active; AID 651661;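 active means mean inhibition of at least 50% after viability correction, with every replicate also passing that limit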;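 further: firefly luciferase signal divided by Alamar Blue viability fluorescence both relative to DMSO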
HIV Env fusion: inhibitors of HIV Env-mediated cell fusion. inhibition, % at 12.3 µM. 1.1% of 360,000 active. HeLa-JRFL Env/CEM21 cell fusion, luciferase;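 active means mean replicate inhibition score of at least 50 and every replicate individually at or above 50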;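 further: 0% = plate neutral controls and 100% = maraviroc near 300 nM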
PAX8 reporter: PAX8 transcriptional activity inhibition; RMG-I TPO-luciferase reporter, SteadyGlo, 24 h; inhibition, % at 12.6 µM; 1.2% of 360,000 active; AID 652154;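 active means mean replicate inhibition at least 60% with every replicate also reaching 60%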;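 further: luciferase light reporting Pax8 driven TPO promoter activity; plate controls were median of neutral control wells for no effect and mitoxantrone controls for full effect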
F508del corr: CFTR F508del correction in bronchial cells; CFBE cells, YFP halide quenching; stimulated with forskolin plus potentiator P3; % fluorescence drop versus neutral controls; activity (quench increase), % at 7.58 µM; 0.36% of 350,000 active; AID 720511;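 active means mean added fluorescence quench of at least 8% versus neutral control, with both replicates also reaching 8%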;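 further: cells transiently co-express mutant CFTR-F508del with the halide-sensitive YFP; corrector assay measuring rescue of mutant channel to the surface after 24 h compound exposure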
An asterisk follows results filed as active; [ ] = remark or other dose. Hits are enriched below; roughly 2.5% of the tested compounds scored in any of these assays.

For Cc1csc(SCC(=O)c2c(N)n(CC(C)C)c(=O)n(C)c2=O)n1 the results were GAA850 FXN act -4 and HIV Env fusion 90*.
`COc1ccc(-c2ccc(NC(=O)c3ccco3)cc2)nn1` gave GAA850 FXN act -2, EWS-Fli inh 64*, HIV Env fusion 23, PAX8 reporter inconclusive and F508del corr -3.
Screening C[C@H](CO)N1C[C@H](C)[C@@H](CN(C)Cc2ccc(Cl)c(Cl)c2)Oc2ccc(NC(=O)Cc3ccccc3)cc2CC1=O returned EWS-Fli inh 8, HIV Env fusion -21[16.7 µM], PAX8 reporter 13 and F508del corr -2.
Screening CO[C@H]1CN(C)C(=O)c2ccc(NS(=O)(=O)c3ccccc3)cc2OC[C@H](C)NC[C@H]1C returned EWS-Fli inh 2 and F508del corr -2.
`C[C@@H]1CCCCO[C@@H](CN(C)C(=O)Nc2ccc(F)cc2)[C@@H](C)CN([C@H](C)CO)C(=O)c2cc(NS(=O)(=O)c3ccc(Cl)cc3)ccc2O1` gave EWS-Fli inh -5, HIV Env fusion -9[16.7 µM], PAX8 reporter 9 and F508del corr -2.
For C[C@H]1CN([C@@H](C)CO)S(=O)(=O)c2ccc(C#Cc3ccncc3)cc2O[C@H]1CN(C)C(=O)Nc1ccc2c(c1)OCO2 the results were EWS-Fli inh 0, PAX8 reporter 65* and F508del corr 4.
`CO[C@@H]1CN(C)C(=O)c2cc(NC(=O)C3CC3)ccc2OC[C@H](C)N(C(=O)Cc2ccccn2)C[C@@H]1C` gave EWS-Fli inh 0, HIV Env fusion 26[16.7 µM], PAX8 reporter 5 and F508del corr 1.
Screening CC(C)C[C@@H](CN1CCC[C@H]1CN1C(=O)C(=O)NC[C@@H]1Cc1ccccc1)N1C[C@H](Cc2ccc(O)cc2)N(CC2CCCCCC2)C(=O)C1=O returned EWS-Fli inh 8, HIV Env fusion -133, PAX8 reporter 68* and F508del corr -3.
For COc1ccc(S(=O)(=O)Nc2ccc3c(c2)CC(=O)N([C@@H](C)CO)C[C@H](C)[C@H](CN(C)S(=O)(=O)c2ccc(C)cc2)O3)cc1 the results were EWS-Fli inh -16, HIV Env fusion 96*[16.7 µM], PAX8 reporter 72* and F508del corr 5.
For C[C@H](CO)N1C[C@H](C)[C@H](CN(C)C(=O)Nc2ccc(C(F)(F)F)cc2)Oc2ccc(NC(=O)NC3CCCCC3)cc2CC1=O the results were EWS-Fli inh 6, HIV Env fusion -8[16.7 µM], PAX8 reporter -3 and F508del corr 0.
`CCN(Cc1nc2cc(Cl)ccc2c(=O)[nH]1)C(=O)c1nn(C)c(=O)c2ccccc12` gave GAA850 FXN act -2, EWS-Fli inh -2, HIV Env fusion 4, PAX8 reporter 12 and F508del corr 1.
`CCOC(=O)Cc1csc(NC(=S)NC(=O)c2ccccc2)n1` gave GAA850 FXN act 0, EWS-Fli inh 29, HIV Env fusion 12 and PAX8 reporter 23.
For Cc1noc(C)c1NC(=O)Nc1ccc2c(c1)CC(=O)N([C@H](C)CO)C[C@H](C)[C@@H](CN(C)Cc1ccc(Oc3ccccc3)cc1)O2 the results were EWS-Fli inh 14, HIV Env fusion -1[16.7 µM], PAX8 reporter 18 and F508del corr 1.
`Cc1cccc(N=C2NN=C(c3c(C)[nH]c4ccccc34)CS2)c1` gave GAA850 FXN act -2, EWS-Fli inh 15, HIV Env fusion 5 and PAX8 reporter 74*.
Screening COc1ccc(C(=O)c2cc([N+](=O)[O-])ccc2N2CCN(C)CC2)cc1 returned GAA850 FXN act -5, EWS-Fli inh 45, HIV Env fusion -36, PAX8 reporter 10 and F508del corr 16*.
Screening O=C1NC[C@H](c2ccccc2)OC(=O)[C@H](Cc2ccc(F)cc2)C/C=C\C[C@H]1CC(=O)N(CCO)Cc1ccccc1 returned GAA850 FXN act -10, EWS-Fli inh 24, HIV Env fusion 8, PAX8 reporter 83* and F508del corr 4.
For C[C@H](CO)N1C[C@H](C)[C@@H](CN(C)C(=O)Nc2ccc3c(c2)OCO3)OCCCC[C@H](C)Oc2ccc(NC(=O)Nc3ccc(C(F)(F)F)cc3)cc2C1=O the results were EWS-Fli inh 5, HIV Env fusion 0[16.7 µM] and F508del corr 3.
For OCC[C@@H]1C[C@@H](O)[C@H](O)[C@]2(OCc3ccccc32)O1 the results were GAA850 FXN act 0, EWS-Fli inh -5, HIV Env fusion 69*, PAX8 reporter 2 and F508del corr 6.
For CCC(=O)N1[C@H](CO)[C@@H]2c3ccccc3N(C(=O)c3cnccn3)C[C@@H]21 the results were EWS-Fli inh 1, PAX8 reporter -6 and F508del corr -2.
`C[C@H](CO)N1C[C@H](C)[C@@H](CN(C)CC2CCCCC2)Oc2c(NC(=O)CCCCCC(=O)Nc3ccccc3N)cccc2C1=O` gave PAX8 reporter 81* and F508del corr 1.
Screening CS(=O)(=O)Nc1ccc2c(c1)[C@@H]1C[C@@H](CC(=O)N3CCCCC3)O[C@H](CO)[C@@H]1O2 returned EWS-Fli inh 0, PAX8 reporter -10 and F508del corr 0.
For O=C1OC(CN2CCOCC2)CN1N=Cc1ccc([N+](=O)[O-])o1 (stereo not drawn) the results were GAA850 FXN act 2, EWS-Fli inh 9, HIV Env fusion -144, PAX8 reporter -1 and F508del corr 4.
For COc1ccc(S(=O)(=O)Nc2ccc3c(c2)C(=O)N([C@H](C)CO)C[C@H](C)[C@H](CN(C)Cc2ccc(Cl)c(Cl)c2)OCCCC[C@@H](C)O3)cc1 the results were EWS-Fli inh -11, HIV Env fusion -10[16.7 µM], PAX8 reporter 10 and F508del corr 4.
`C[C@@H]1CN([C@@H](C)CO)C(=O)c2ccccc2-c2ccccc2CO[C@@H]1CN(C)Cc1ccc2c(c1)OCCN2C` gave EWS-Fli inh 14, HIV Env fusion -36[16.7 µM], PAX8 reporter 90* and F508del corr 1.
`O=C(Nc1cc(C(F)(F)F)ccc1N1CCCCC1)c1cccc([N+](=O)[O-])c1` gave GAA850 FXN act -1 and HIV Env fusion 98*.
Screening COc1ccc(/C=N/n2cnc3c([nH]c4ccc(C)cc43)c2=O)cc1CN1CCCC1 returned GAA850 FXN act 4, EWS-Fli inh 59*, HIV Env fusion 10, PAX8 reporter 20 and F508del corr -4.
For c1ccc(-c2ccc3c(n2)CCCN3Cc2ccccn2)cc1 the results were EWS-Fli inh -87, HIV Env fusion 61*, PAX8 reporter -164 and F508del corr -2.
CC(C)c1ccc2c(c1)CC[C@H]1[C@](C)(CN)CCC[C@]21C was read as GAA850 FXN act 2, EWS-Fli inh 50, HIV Env fusion 27, PAX8 reporter -6 and F508del corr -2.
C[C@@H]1CN([C@@H](C)CO)C(=O)Cc2cc(NC(=O)C3CCCCC3)ccc2O[C@H]1CN(C)CC1CCCCC1 was read as EWS-Fli inh 2, HIV Env fusion 9[16.7 µM] and F508del corr 0.
`CO[C@@H]1CN(C)C(=O)c2ccc(NC(=O)C3CC3)cc2OC[C@H](C)N(C(=O)NC(C)C)C[C@@H]1C` gave EWS-Fli inh 2, PAX8 reporter 1 and F508del corr 0.
`CCS(=O)(=O)c1ncc(Cl)c(C(=O)Nc2ccc(S(=O)(=O)N3CCC(C)CC3)cc2)n1` gave GAA850 FXN act -10, HIV Env fusion 65*, PAX8 reporter 100* and F508del corr -9.
